Experiment [1] is described as follows: Wnt pathway potentiators raising nuclear beta-catenin – imaging, WNT3A-conditioned medium, mouse C2C12, NPC library, primary screen (AID 1117326). Conditions: stronger effect = higher value.
Experiment [2] is described as follows: growth inhibition of GSK3B-pretreated HCT116 cells – cell-based, CellTiter-Glo, 0.2 to 20 µM (AID 1117336;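 active = compounds lowering colon cancer cell viability after pretreatment blocking the GSK3B kinase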). As to conditions: HCT116 viability after GSK3B inhibitor, at 20 µM, stronger effect = higher value.
The nature of experiment [3]: inhibition of endothelial tube formation, primary screen, imaging, VEGF stimulated, CD31 staining, tube area, NPC library (AID 1117340;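 active = compound that reduces growth-factor-driven endothelial tube area in a mixed cell culture, no cutoff stated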). As to conditions: VEGF-stimulated ADSC/ECFC co-culture, at 10 µM, stronger effect = higher value.
The nature of experiment [4]: HCT116 colon cancer cell growth inhibition, primary screen, CellTiter-Glo luminescence, NPC library (AID 1117342;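 active = compounds that lower survival of HCT116 colon cancer cells in the luminescence readout, no numeric limit stated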). Conditions: at 20 µM (top of the series).
Experiment [5] can be described thus: reduced SW480 viability measured with CellTiter-Glo, NPC library, primary (AID 1117343;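 active = compounds that lower viability of the colon cancer cells in the luminescence readout, with no numeric limit stated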). Conditions: CellTiter-Glo luminescence; at 20 µM (top of the series) unless noted. On the technique in general: ATP-based viability assays read luminescence as a measure of living cells.
Experiment [6] in a line: NPC library primary testing for decreased DLD-1 cell viability via CellTiter-Glo (AID 1117346;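 active = compounds that lower survival of DLD-1 colon cancer cells in the luminescence readout, no cutoff given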). As to conditions: DLD-1 viability, CellTiter-Glo luminescence; at 20 µM (top of the series).
Experiment [7] is described as follows: stimulators of insulin release from INS-1E, primary screen, cell-based, 5 mM glucose, NPC library (AID 1117329;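 active = compound raises insulin release from rat beta cells at 5 mM glucose, no numeric limit stated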). As to conditions: rat INS-1E insulin secretion, at 10 µM, stronger effect = higher value.
The nature of experiment [8]: GLP1 release stimulators, primary, NCI-H716, NPC library (AID 1117341;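 active = compound raises GLP1 secretion from the human gut endocrine cells, with no numeric limit stated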). Conditions: NCI-H716 cells, at 10 µM, stronger effect = higher value.
The nature of experiment [9]: viability loss with induced miR-34 in A549 – imaging, A549 dox-inducible miR-34, nuclei and caspase counts, primary screen (AID 1347080;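 active = compounds whose cell count with miR-34 switched on is under 0.7 times the count with it off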). Conditions: A549 miR-34 inducible, Hoechst nuclei count, 48 h.
Experiment [10] can be described thus: galactose survival enhancers in mitochondrial complex I cybrids – cell-based, galactose medium, ATP luminescence, primary screen (AID 1645843;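 active = z-score of at least 1.8 in each of two replicates, scored against plate mean and spread of sample wells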;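 also: positive z means more ATP and so rescue of galactose-driven cybrid death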). Conditions: complex I mutant cybrid cells, 72 h, stronger effect = higher value.
A short description of experiment [11]: P. berghei load reduction in hepatocytes – cell-based, HepG2, luciferase luminescence, HepG2 viability, primary screen (AID 624349; in the data active = parasite load remaining mostly below about 12%, no sharp cut-off; inactive = mostly above about 10%;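 also: 100% = mean of DMSO negative control wells on the same plate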). Conditions: P. berghei liver stage in HepG2, luciferase luminescence, concentration not given here; parasite load remaining: stronger effect = lower value; viability: measured here: HepG2 viability without parasites.
Experiment [12] concerns the target 6-phosphogluconate dehydrogenase, decarboxylating (Homo sapiens) (UniProt P52209). Nature of the experiment: inhibition of human phosphogluconate dehydrogenase – biochemical, recombinant enzyme, NADPH absorbance, primary screen (AID 1159550;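 active = at least 20% inhibition of 6-phosphogluconate dehydrogenase activity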). As to conditions: recombinant 6PGD, NADPH absorbance 341 nm; at 10 µM; stronger effect = higher value.
Experiment [13] addresses NAD(+) hydrolase SARM1 (Homo sapiens) (UniProt Q6SZW1). The experiment can be described thus: blocking NAD cleavage by SARM1 SAM-TIR – cell lysate, NAD-Glo luminescence (AID 1508614;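 active = compound whose remaining NAD level is above about 45 nM, limit read from the data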;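 also: higher remaining NAD means stronger inhibition of SARM1 NADase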). Conditions: SAM-TIR HEK293T lysate NADase, at 1 µM, stronger effect = higher value.
Experiment [14] can be described thus: compounds altering viability of human ES cells (AID 493140; call rule not given here;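 also: cells exposed to compounds for four days before counting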). Conditions: human embryonic stem cell survival screen; stronger effect = higher value.
A short description of experiment [15]: MELAS cybrid and Rieske KO viability enhancers – cell-based, MELAS cybrids, Rieske KO mouse fibroblasts, CellTiter-Glo, primary screen (AID 1508586;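 active = mean z-score across replicates of 1.96 or higher in either the MELAS or the Rieske mutant cell line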;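 also: z relative to plate mean and SD of compound and empty wells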). Conditions: low glucose.
The mark [16] stands for this setting: stronger effect = lower value, cell number ratio, induced over uninduced.
Where [17] appears, read: measured here: relative caspase fold change +Dox/-Dox.
[18] abbreviates: measured here: total cells with miR-34 induction, stronger effect = lower value.
Where [19] appears, read: measured here: total cells without miR-34 induction.

Calls of active or inactive are those of the source. Rule as the data show it, unless noted: active = nuclear beta-catenin stimulation mostly above about 4.2% (no sharp cut-off); inactive = mostly below about 10%.

Sequence of NAD(+) hydrolase SARM1 (Homo sapiens) (Q6SZW1 whole entry, looked up): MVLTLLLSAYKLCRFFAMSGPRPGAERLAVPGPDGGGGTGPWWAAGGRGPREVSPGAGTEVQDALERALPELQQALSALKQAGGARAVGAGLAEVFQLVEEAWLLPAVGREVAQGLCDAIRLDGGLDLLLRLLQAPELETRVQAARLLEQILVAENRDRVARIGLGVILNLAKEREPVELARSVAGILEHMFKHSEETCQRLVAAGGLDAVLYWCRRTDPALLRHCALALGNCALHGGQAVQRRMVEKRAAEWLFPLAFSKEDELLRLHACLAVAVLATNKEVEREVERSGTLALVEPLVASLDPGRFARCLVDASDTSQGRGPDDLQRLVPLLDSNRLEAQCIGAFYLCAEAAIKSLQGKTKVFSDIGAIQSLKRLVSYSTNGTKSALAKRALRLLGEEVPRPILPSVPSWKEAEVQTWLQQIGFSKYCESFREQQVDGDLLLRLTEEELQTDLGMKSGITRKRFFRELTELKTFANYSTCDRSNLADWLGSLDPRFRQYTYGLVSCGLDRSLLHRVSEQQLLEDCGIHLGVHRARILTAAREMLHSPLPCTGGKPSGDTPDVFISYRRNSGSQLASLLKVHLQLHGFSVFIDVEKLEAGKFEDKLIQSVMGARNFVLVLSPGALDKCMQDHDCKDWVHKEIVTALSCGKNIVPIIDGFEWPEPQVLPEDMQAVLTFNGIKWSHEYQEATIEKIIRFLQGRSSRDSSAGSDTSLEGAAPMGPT
Sequence of 6-phosphogluconate dehydrogenase, decarboxylating (Homo sapiens) (P52209 whole entry, looked up): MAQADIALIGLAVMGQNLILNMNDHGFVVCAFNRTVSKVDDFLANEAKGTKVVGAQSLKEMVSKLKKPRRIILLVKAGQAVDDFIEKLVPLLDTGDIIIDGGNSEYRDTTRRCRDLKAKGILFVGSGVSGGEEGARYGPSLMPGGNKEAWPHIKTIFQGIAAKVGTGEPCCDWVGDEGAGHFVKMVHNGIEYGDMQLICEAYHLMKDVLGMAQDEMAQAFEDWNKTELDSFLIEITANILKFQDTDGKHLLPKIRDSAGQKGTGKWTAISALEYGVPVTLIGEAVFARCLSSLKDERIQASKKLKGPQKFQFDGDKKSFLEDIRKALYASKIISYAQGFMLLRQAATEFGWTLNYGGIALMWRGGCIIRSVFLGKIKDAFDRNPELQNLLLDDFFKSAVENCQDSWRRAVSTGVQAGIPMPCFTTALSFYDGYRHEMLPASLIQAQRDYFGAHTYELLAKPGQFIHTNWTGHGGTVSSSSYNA

Turning to `Cn1cc(S(C)=O)c(=O)c2ccc(F)cc21` (centres undefined), the nuclear beta-catenin stimulation in [1] (at 10 µM) is 0.3% (inactive); in experiment [1] (stimulation, at 2 µM) it was 10.4%. Besides, in [2], the viability decrease is -6.9% (inactive). Further, the tube area decrease in experiment [3] was 1.1% (inactive). For the same compound, in [4], the inhibition of viability is 4.2% (inactive). Moreover, the figures for the viability decrease (inhibition) in [5] and in experiment [6] were -1.3% (inactive) and -1.8% (inactive), respectively.
For the compound `CSc1ccc(/C=C2/C(C)=C(CC(=O)O)c3cc(F)ccc32)cc1`, the nuclear beta-catenin stimulation is -1.4% (inactive) in experiment [1] (at 10 µM) and -0.1% in [1] (stimulation, at 2 µM). In addition, in [7], the insulin secretion stimulation is 1.85% (inactive). For the same compound, the GLP1 secretion stimulation in [8] was 9.9% (inactive).
The like results for `CCCCCCCC(=O)OCC(COC(=O)CCCCCCC)OC(=O)CCCCCCC` were, in that order, -0.5% (inactive), -1.9%, 0.2% (inactive) and -5.4% (inactive).
The like results for `CCC=CCC=CCC=CCCCCCCCC(=O)O` were, in that order, -0.2% (inactive), 0%, 2.65% (inactive) and 12.4% (inactive).
For `C=CCCCCCCCCC(=O)OC` the same measures were 2.7% (inactive), 2%, 2.85% (inactive) and 1.2% (inactive).
Turning to `CN1CCN(C2Cc3ccccc3Sc3ccc(Cl)cc32)CC1` (centres undefined), the nuclear beta-catenin stimulation in [1] (at 10 µM) was 5.2% (inactive); in experiment [1] (stimulation, at 2 µM), -1.6%. Further, the insulin secretion stimulation in experiment [7] is 6.6% (inactive). In experiment [8], the GLP1 secretion stimulation was 13.2% (inactive). The fold change in experiment [9] (setting [16]) was 1.08 (inactive); in experiment [9] (setting [17]), 0.783. In addition, the cell count in [9] (setting [18]) is 5640; in [9] (setting [19]), 5230. Also, the z-score in experiment [10] is -1.27 (inactive).
Take `COc1ccc(/C=N/NC(=O)c2ccncc2)cc1OC`: the nuclear beta-catenin stimulation is 3.6% (inactive) in [1] (at 10 µM) and 8% in [1] (stimulation, at 2 µM). In addition, the viability decrease in [2] is 2.5% (inactive). Besides, in experiment [3], the tube area decrease is 12.2% (inactive). Moreover, the inhibition of viability in experiment [4] was 11.9% (inactive). Also, the values for the viability decrease (inhibition) in experiment [5] and in [6] were -1% (inactive) and -0.1% (inactive), respectively.
With `COc1ccc2c(c1)c1c3n2CCN(C)C3=NCC1`, the nuclear beta-catenin stimulation in experiment [1] (at 10 µM) is 1.3% (inactive); in experiment [1] (stimulation, at 2 µM), 0.5%. Also, the insulin secretion stimulation in [7] is 1.05% (inactive). The GLP1 secretion stimulation in experiment [8] was 6.4% (inactive).
Turning to `Cc1cc(O)c2c(O)c3c(O)cccc3cc2c1`, the nuclear beta-catenin stimulation in experiment [1] (at 10 µM) was 6.3% (inactive); in experiment [1] (stimulation, at 2 µM), 4.6%. The viability decrease in experiment [2] is 97% (active). The tube area decrease in experiment [3] was 67.8% (active). In [4], the inhibition of viability was 90.6% (active). Also, the viability decrease (inhibition) in [5] is 95.1% (active); in [6], 95.3% (active).
`Cc1c(C)c2c(c(C)c1O)CC[C@@](C)(CCC[C@H](C)CCC[C@H](C)CCCC(C)C)O2`: the parasite load remaining in [11] is 72.9% (inactive). Further, the viability – broadly, a read-out of living cells in per cent, often relative to untreated cells – in experiment [11] worked out at 100%. Further, the nuclear beta-catenin stimulation in experiment [1] (at 10 µM) was 0.1% (inactive); in [1] (stimulation, at 2 µM) it was 0.4%. Moreover, in [7], the insulin secretion stimulation was 1% (inactive). In addition, the GLP1 secretion stimulation in [8] was 4.7% (inactive). Besides, the inhibition (as a rule, the change of the read-out against control, counted positive when it falls) in experiment [12] is -20.7% (inactive). The fold change is 0.864 (inactive) in experiment [9] (setting [16]) and 1.16 in [9] (setting [17]). Further, the cell count in experiment [9] (setting [18]) is 7550; in [9] (setting [19]) it was 8740. Moreover, the remaining NAD in experiment [13] was 10 nM (inactive).
Consider `CCC1Nc2cc(Cl)c(S(N)(=O)=O)cc2S(=O)(=O)N1` (centres undefined), for which the nuclear beta-catenin stimulation in [1] (at 10 µM) was -0.1% (inactive); in [1] (stimulation, at 2 µM), -1.8%. For the same compound, in [7], the insulin secretion stimulation was 0.25% (inactive). Besides, in experiment [8], the GLP1 secretion stimulation was 2% (inactive).
As to `Cc1cccc(Nc2cc(Cl)nc(SCC(=O)O)n2)c1C`, the survival in experiment [14] was 88 (inactive). Besides, the nuclear beta-catenin stimulation in [1] (at 10 µM) is -0.3% (inactive); in experiment [1] (stimulation, at 2 µM) it was 0.2%. Moreover, the insulin secretion stimulation in experiment [7] is -0.2% (inactive). In experiment [8], the GLP1 secretion stimulation is -3.8% (inactive). Further, the z-score in experiment [15] (MELAS cybrid survival, CellTiter-Glo 48 h, stronger effect = higher value) was -0.392 (inactive); in experiment [15] (Rieske KO mouse fibroblast survival, CellTiter-Glo 72 h) it was -0.362; in [10] it was 0.215 (inactive).

For the origin of these results see PubChem BioAssay.
